Assay results: the supplement of paper PMC3414501
Where a name gives a salt, the structure may show the parent alone.

Tests used:
[1] = test system: S. cerevisiae SK1 pCDA2-eGFP (USY613), sporulating; assay: CDA2-GFP sporulation assay sensitivity score (z-score vs DMSO controls); higher = stronger inhibition of sporulation, active = hit call of the paper;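 also: active if sensitivity score above 5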
[2] = test system: S. cerevisiae NKY1551 his4x/his4B, sporulating; assay: HIS4 meiotic recombination assay sensitivity score (z-score vs DMSO controls); higher = stronger inhibition of sporulation/recombination, active = hit call of the paper;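 also: active if sensitivity score above 5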
[3] = test system: S. cerevisiae AD1-9 (efflux-pump deficient), vegetative growth in YPD; assay: growth sensitivity score (doubling time z-score vs DMSO controls); higher = slower growth, strongly negative scores also mark growth inhibition (complete suppression), active = hit call of the paper
Summary of the method: (§1)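 Yeast (Saccharomyces cerevisiae BY4741 and AD1-9) was grown in rich medium in microtiter plates from a starting OD600 of 0.065, with optical density read every 15 min over 24 hours. The growth sensitivity score was the difference between compound and solvent-only means, divided by the solvent-only standard deviation. Every experiment had eight solvent-only wells.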

[4] = test system: S. cerevisiae BY4741 (wild-type), vegetative growth in YPD; assay: as above
Summary of the method: as §1

SMILES | CDA2-GFP sporulation assay sensitivity score [1] | HIS4 meiotic recombination assay sensitivity score [2] | growth sensitivity score [3] | growth sensitivity score [4]
COc1cc(CNC(=O)CCCC/C=C/C(C)C)ccc1O [Capsaicin] (stock concentration (mM, diluted 1:100): 10) | -1.12 (inactive) | 2.12 (inactive) | 25.8 (active) | 3.2 (active)
CNC(=N)NCCC[C@H](N)C(=O)O [omega-N-Methylarginine] (stock concentration (mM, diluted 1:100): 9.3) | 1.34 (inactive) | -0.29 (inactive) | -3.59 | -0.56 (inactive)
CC1(C)C[C@@H]1C(=O)N/C(=C\CCCCSC[C@H](N)C(=O)O)C(=O)O [Cilastatin] (stock concentration (mM, diluted 1:100): 9.4) | -1.2 (inactive) | -0.68 (inactive) | -1.86 (inactive) | -0.97 (inactive)
C[C@]12CC[C@@H]3c4ccc(O)cc4CC[C@H]3[C@@H]1CC[C@@H]2O [Beta-Estradiol] (stock concentration (mM, diluted 1:100): 10) | 0.49 (inactive) | -2.13 (inactive) | 10.3 (active) | 3.35 (active)
CC(C)[C@H]1CC[C@H](C(=O)N[C@H](Cc2ccccc2)C(=O)O)CC1 [Nateglinide] (stock concentration (mM, diluted 1:100): 10) | 0.06 (inactive) | -0.37 (inactive) | 0.63 (inactive) | -0.35 (inactive)
O=C(c1ccccc1)c1ccc2n1CCC2C(=O)O (stereo not drawn) [Toradol] (stock concentration (mM, diluted 1:100): 6.8) | -1.05 (inactive) | -1.15 (inactive) | 0.21 (inactive) | 0.91 (inactive)
c1cnc(N2CCN(Cc3ccc4c(c3)OCO4)CC2)nc1 [Piribedil] (stock concentration (mM, diluted 1:100): 9.7) | 6.47 (inactive) | -0.82 (inactive) | -3.77 | 1.65 (inactive)
CC(=O)[C@H]1CC[C@H]2[C@@H]3CCC4=CC(=O)CC[C@]4(C)[C@H]3CC[C@]12C [Progesterone] (stock concentration (mM, diluted 1:100): 10) | 16.2 (active) | 6.09 (active) | 112 (active) | 4.04 (active)
C[C@]12CCC(=O)C=C1CC[C@@H]1[C@@H]2CC[C@@]2(C)[C@H]1CC[C@]2(O)C(=O)CO [Cortodoxone] (stock concentration (mM, diluted 1:100): 10) | 5 (inactive) | 0.86 (inactive) | 6.84 (active) | -0.69 (inactive)
Cc1[nH]cnc1CN1CCc2c(c3ccccc3n2C)C1=O [Alosetron hydrochloride] (stock concentration (mM, diluted 1:100): 8.9) | -0.89 (inactive) | -3.51 (inactive) | -0.69 (inactive) | 3.01 (active)
CC12CC3CC(C)(C1)CC(N)(C3)C2 [Memantine hydrochloride] (stock concentration (mM, diluted 1:100): 8.3) | 2.32 (inactive) | 1.61 (inactive) | -0.36 (inactive) | -0.66 (inactive)
CCCN[C@H]1CCc2nc(N)sc2C1 [Pramipexole] (stock concentration (mM, diluted 1:100): 10) | -1.03 (inactive) | -2.92 (inactive) | 51 (active) | -0.06 (inactive)
O=C1CC2(CCCC2)CC(=O)N1CCNCC1COc2ccccc2O1 (stereo not drawn) (stock concentration (mM, diluted 1:100): 10) | 19.1 (active) | -0.57 (inactive) | 3.73 (active) | 1.45 (inactive)
CCCc1c(OCCCCc2nnn[nH]2)ccc(C(C)=O)c1O (stock concentration (mM, diluted 1:100): 10) | -1.99 (inactive) | -2.23 (inactive) | 5.49 (active) | 1.14 (inactive)
O=C1CC[C@@H](C(=O)N2CSC[C@H]2C(=O)O)N1 [Pidotimod] (stock concentration (mM, diluted 1:100): 10) | 0.46 (inactive) | -0.31 (inactive) | 0.59 (inactive) | -1.4 (inactive)
CC(=O)NC[C@H]1CN(c2ccc(N3CCOCC3)c(F)c2)C(=O)O1 [Linezolide] (stock concentration (mM, diluted 1:100): 10) | 0.79 (inactive) | -0.83 (inactive) | 2.05 (active) | -1.67 (inactive)
Cc1nccn1CC1CCc2c(c3ccccc3n2C)C1=O (stereo not drawn) [Ondansetron hcl] (stock concentration (mM, diluted 1:100): 8.9) | -0.41 (inactive) | -0.73 (inactive) | -1.11 (inactive) | -0.22 (inactive)
